Reference: the supplement of paper PMC6522484
± gives the standard deviation of the averaged measurements.

Columns and labels:
[1] = system: DLD1; experiment: cell viability (CellTiter-Glo) relative to plate median (fraction of plate median); higher = more viable cells; settings: 5 µM; treatment time 24 h; reporter: 7TFP
In short: (§1)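 Colorectal cancer cell lines stably transduced with lentiviral TCF/Wnt firefly luciferase reporters (7TFP or TCF4/Wnt) were seeded in 384-well plates. 24 h later they received library compounds at a final 5 µM for 24 h. Parallel plates were read for firefly luciferase or CellTiterGlo luminescence on a Tecan F500 reader. Each well's signal was normalised to the plate median (webcellHTS2, additive, no log transformation), and the mean of two independent replicates is reported.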

[2] = system: HCT116; experiment: as above; settings: 5 µM; treatment time 24 h; reporter: TCF4/Wnt
In short: as §1

[3] = system: SW480; experiment: as above; settings: 5 µM; treatment time 24 h; reporter: 7TFP
In short: as §1

[4] = system: DLD1; experiment: TCF/Wnt firefly luciferase reporter signal relative to plate median (fraction of plate median); higher = higher Wnt reporter signal; settings: 5 µM; treatment time 24 h; reporter: 7TFP
In short: as §1

[5] = system: SW480; experiment: as above; settings: 5 µM; treatment time 24 h; reporter: 7TFP
In short: as §1

For `CNC(=O)Oc1ccc2c(c1)[C@]1(C)CCN(C)[C@@H]1N2C`, the cell viability [1] was 0.948 ± 0.0071, the cell viability [2] was 0.889 ± 0.12 and the cell viability [3] was 0.966 ± 0.047. For the same compound, the “TCF/Wnt firefly luciferase reporter signal” value [4] was 1.08 ± 0.12 and the “TCF/Wnt firefly luciferase reporter signal” value [5] was 0.989 ± 0.072.
`COc1ccc2[nH]cc(CCN)c2c1` showed a cell viability [1] of 1.09 ± 0.078, a cell viability [2] of 1.06 ± 0.086 and a cell viability [3] of 1.04 ± 0.093. The “TCF/Wnt firefly luciferase reporter signal” value [4] was 0.924 ± 0.095 and the “TCF/Wnt firefly luciferase reporter signal” value [5] was 1.06 ± 0.014.
For `COc1cc2occc2c2oc(=O)ccc12`, the cell viability [1] was 0.986 ± 0.076, the cell viability [2] was 0.941 ± 0.11 and the cell viability [3] was 0.95 ± 0.026. The “TCF/Wnt firefly luciferase reporter signal” value [4] was 1.06 ± 0.17 and the “TCF/Wnt firefly luciferase reporter signal” value [5] was 0.818 ± 0.11.
`C=C[C@H]1CN2CC[C@H]1C[C@H]2[C@H](O)c1ccnc2ccccc12` showed a cell viability [1] of 1.03 ± 0.059, a cell viability [2] of 1.07 ± 0.042 and a cell viability [3] of 1.01 ± 0.023. For the same compound, the “TCF/Wnt firefly luciferase reporter signal” value [4] was 0.862 ± 0.061 and the “TCF/Wnt firefly luciferase reporter signal” value [5] was 0.981 ± 0.028.
In the case of `NC(=O)C[S+]([O-])C(c1ccccc1)c1ccccc1` (stereo not given), the cell viability [1] is reported as 0.952 ± 0.12, the cell viability [2] is reported as 1.1 ± 0.05 and the cell viability [3] is reported as 1.02 ± 0.014. For the same compound, the “TCF/Wnt firefly luciferase reporter signal” value [4] was 1.08 ± 0.064 and the “TCF/Wnt firefly luciferase reporter signal” value [5] was 1.02 ± 0.014.
`COc1cc([C@@H]2c3cc4c(cc3[C@@H](O)[C@H]3COC(=O)[C@H]23)OCO4)cc(OC)c1O` showed a cell viability [1] of 0.952 ± 0.082, a cell viability [2] of 0.613 ± 0.12 and a cell viability [3] of 1.06 ± 0.021. The “TCF/Wnt firefly luciferase reporter signal” value [4] was 0.785 ± 0.17 and the “TCF/Wnt firefly luciferase reporter signal” value [5] was 0.742 ± 0.084.
For `Nc1ccncc1`, the cell viability [1] was 1.025 ± 0.0071, the cell viability [2] was 1.07 ± 0.028 and the cell viability [3] was 1 ± 0.1. For the same compound, the “TCF/Wnt firefly luciferase reporter signal” value [4] was 1.03 ± 0.054 and the “TCF/Wnt firefly luciferase reporter signal” value [5] was 1.13 ± 0.071.
With `CC(=O)O[C@H]1[C@H]2[C@@H](OC(=O)Cc3ccccc3)[C@@H](C)C[C@]2(OC(C)=O)C(=O)/C(C)=C/[C@@H]2[C@H](CC[C@@]13CO3)C2(C)C` the cell viability [1] was 1.06 ± 0.097, the cell viability [2] was 1.01 ± 0.086 and the cell viability [3] was 1.06 ± 0.021. The “TCF/Wnt firefly luciferase reporter signal” value [4] was 1.09 ± 0.014 and the “TCF/Wnt firefly luciferase reporter signal” value [5] was 1.075 ± 0.0071.
`NCCc1cc(O)c(O)cc1O` gave a cell viability [1] of 1.04 ± 0.065, a cell viability [2] of 1.03 ± 0.028 and a cell viability [3] of 0.983 ± 0.025. The “TCF/Wnt firefly luciferase reporter signal” value [4] was 1.13 ± 0.16 and the “TCF/Wnt firefly luciferase reporter signal” value [5] was 1.24 ± 0.021.
In the case of `CC(=O)C1CCC2C3CCC4C[C@H](O)CCC4(C)C3C[C@H](O)C12C` (stereo partly drawn) [DIHYDROXY (3alpha,12alpha)PREGNAN-20-ONE], the cell viability [1] is reported as 1.01 ± 0.042, the cell viability [2] is reported as 1.12 ± 0.13 and the cell viability [3] is reported as 1.1 ± 0.064. The “TCF/Wnt firefly luciferase reporter signal” value [4] was 0.9925 ± 0.0064 and the “TCF/Wnt firefly luciferase reporter signal” value [5] was 0.9855 ± 0.0021.
Work on `c1cncc([C@@H]2CCCCN2)c1` yielded a cell viability [1] of 0.993 ± 0.011, a cell viability [2] of 0.952 ± 0.17 and a cell viability [3] of 0.9635 ± 0.0078. For the same compound, the “TCF/Wnt firefly luciferase reporter signal” value [4] was 0.971 ± 0.11 and the “TCF/Wnt firefly luciferase reporter signal” value [5] was 0.927 ± 0.044.
`CCCN1C[C@H](CSC)C[C@@H]2c3cccc4[nH]cc(c34)C[C@H]21` gave a cell viability [1] of 0.934 ± 0.0057, a cell viability [2] of 0.986 ± 0.049 and a cell viability [3] of 0.863 ± 0.086. For the same compound, the “TCF/Wnt firefly luciferase reporter signal” value [4] was 1 and the “TCF/Wnt firefly luciferase reporter signal” value [5] was 1.015 ± 0.0071.
`NCC(=O)c1ccccc1` was tested, and the cell viability [1] was 0.981 ± 0.11, the cell viability [2] was 0.999 ± 0.059 and the cell viability [3] was 0.983 ± 0.018. For the same compound, the “TCF/Wnt firefly luciferase reporter signal” value [4] was 0.851 ± 0.14 and the “TCF/Wnt firefly luciferase reporter signal” value [5] was 0.917 ± 0.2.
For `C[C@H]1O[C@H](O[C@H]2[C@H](O)[C@@H](O)[C@@H](O)[C@H](O)[C@@H]2O)[C@@H](N)C[C@@H]1NC(=N)C(=O)O`, the cell viability [1] was 0.989 ± 0.086, the cell viability [2] was 1.06 ± 0.035 and the cell viability [3] was 1.035 ± 0.0071. The “TCF/Wnt firefly luciferase reporter signal” value [4] was 1.03 ± 0.028 and the “TCF/Wnt firefly luciferase reporter signal” value [5] was 0.949 ± 0.086.
With `COc1ccc2c(c1)[nH]c1c(C)nccc12` the cell viability [1] was 0.98 ± 0.028, the cell viability [2] was 0.904 ± 0.04 and the cell viability [3] was 0.964 ± 0.036. For the same compound, the “TCF/Wnt firefly luciferase reporter signal” value [4] was 0.623 ± 0.067 and the “TCF/Wnt firefly luciferase reporter signal” value [5] was 0.625 ± 0.097.
For `COc1cc2ccc(=O)oc2c2ccoc12`, the cell viability [1] was 0.932 ± 0.077, the cell viability [2] was 1.01 ± 0.02 and the cell viability [3] was 0.9355 ± 0.0035. The “TCF/Wnt firefly luciferase reporter signal” value [4] was 0.968 ± 0.17 and the “TCF/Wnt firefly luciferase reporter signal” value [5] was 0.996 ± 0.063.
`N[C@@H](Cc1ccc(N(CCCl)CCCl)cc1)C(=O)O` was tested, and the cell viability [1] was 1.01 ± 0.17, the cell viability [2] was 1.02 ± 0.04 and the cell viability [3] was 1 ± 0.04. The “TCF/Wnt firefly luciferase reporter signal” value [4] was 0.986 ± 0.0057 and the “TCF/Wnt firefly luciferase reporter signal” value [5] was 0.936 ± 0.081.
In the case of `CN(C)C(=O)Oc1cccc([N+](C)(C)C)c1`, the cell viability [1] is reported as 1.06 ± 0.089, the cell viability [2] is reported as 0.979 ± 0.017 and the cell viability [3] is reported as 1.01 ± 0.017. For the same compound, the “TCF/Wnt firefly luciferase reporter signal” value [4] was 1.03 ± 0.15 and the “TCF/Wnt firefly luciferase reporter signal” value [5] was 1.09 ± 0.021.
In the case of `Cc1ccc(O)cc1.Cc1cccc(O)c1.Cc1ccccc1O`, the cell viability [1] is reported as 1.085 ± 0.0071, the cell viability [2] is reported as 1.08 ± 0.14 and the cell viability [3] is reported as 1.01 ± 0.014. For the same compound, the “TCF/Wnt firefly luciferase reporter signal” value [4] was 1.09 ± 0.064 and the “TCF/Wnt firefly luciferase reporter signal” value [5] was 1.09 ± 0.057.
Compound `CC(NC(C)(C)C)C(=O)c1cccc(Cl)c1` (stereo not given) has a cell viability [1] of 1.02 ± 0.037, a cell viability [2] of 1.02 ± 0.021 and a cell viability [3] of 1.02 ± 0.021. The “TCF/Wnt firefly luciferase reporter signal” value [4] was 1.11 ± 0.057 and the “TCF/Wnt firefly luciferase reporter signal” value [5] was 1.02 ± 0.11.
With `CON1C(=O)[C@H]2NC(=O)[C@]13Oc1cc(O)c(Cl)cc1[C@@H]3SS2` [Aspirochlorine] the cell viability [1] was 0.736 ± 0.087, the cell viability [2] was 0.918 ± 0.017 and the cell viability [3] was 0.841 ± 0.026. The “TCF/Wnt firefly luciferase reporter signal” value [4] was 0.981 ± 0.28 and the “TCF/Wnt firefly luciferase reporter signal” value [5] was 1 ± 0.035.
Compound `CC1(C)C2C[C@@H](O)[C@]3(C)C(CC[C@@]4(C)[C@H](c5ccoc5)OC(=O)[C@H]5O[C@]543)[C@@]2(C)[C@@H](O)C[C@H]1O` (stereo not given in full) has a cell viability [1] of 1.02 ± 0.071, a cell viability [2] of 0.963 ± 0.081 and a cell viability [3] of 0.989 ± 0.0057. For the same compound, the “TCF/Wnt firefly luciferase reporter signal” value [4] was 1.07 ± 0.18 and the “TCF/Wnt firefly luciferase reporter signal” value [5] was 0.936 ± 0.055.
`C[CH2][Hg][S]c1ccccc1C(=O)[O-].[Na+]` was tested, and the cell viability [1] was 0.303 ± 0.39, the cell viability [2] was 0.378 ± 0.36 and the cell viability [3] was 0.0225 ± 0.0017. For the same compound, the “TCF/Wnt firefly luciferase reporter signal” value [4] was 0.274 ± 0.37 and the “TCF/Wnt firefly luciferase reporter signal” value [5] was 0.0216 ± 0.0027.
For `C=CCN1CC[C@]23c4c5ccc(O)c4O[C@H]2C(=O)CC[C@@]3(O)[C@H]1C5`, the cell viability [1] was 1.04 ± 0.05, the cell viability [2] was 0.936 ± 0.011 and the cell viability [3] was 1.08 ± 0.014. The “TCF/Wnt firefly luciferase reporter signal” value [4] was 0.959 ± 0.011 and the “TCF/Wnt firefly luciferase reporter signal” value [5] was 0.918 ± 0.019.
Work on `CC(=O)OCC1=C(C(=O)O)N2C(=O)[C@@H](NC(=O)CCC[C@@H](N)C(=O)O)[C@H]2SC1` yielded a cell viability [1] of 0.955 ± 0.13, a cell viability [2] of 0.906 ± 0.13 and a cell viability [3] of 0.9165 ± 0.0064. The “TCF/Wnt firefly luciferase reporter signal” value [4] was 1.175 ± 0.0071 and the “TCF/Wnt firefly luciferase reporter signal” value [5] was 1.09 ± 0.05.
With `COc1cc2c(cc1OC)[C@@]13CCN4CC5=CCO[C@H]6CC(=O)N2[C@H]1[C@H]6[C@H]5C[C@H]43` the cell viability [1] was 1.06 ± 0.05, the cell viability [2] was 1 ± 0.097 and the cell viability [3] was 1.04 ± 0.035. For the same compound, the “TCF/Wnt firefly luciferase reporter signal” value [4] was 0.876 ± 0.096 and the “TCF/Wnt firefly luciferase reporter signal” value [5] was 0.974 ± 0.031.
For `C/C=C(/C)C(=O)O[C@H]1CC[C@@]2(C)[C@@H]3CC[C@H]4[C@]5(O)C[C@H](O)[C@@]6(O)[C@@H](CN7C[C@@H](C)CC[C@H]7[C@@]6(C)O)[C@]5(O)C[C@@]42O[C@]13O`, the cell viability [1] was 0.994 ± 0.037, the cell viability [2] was 0.995 ± 0.021 and the cell viability [3] was 0.946 ± 0.017. The “TCF/Wnt firefly luciferase reporter signal” value [4] was 0.952 ± 0.036 and the “TCF/Wnt firefly luciferase reporter signal” value [5] was 0.9235 ± 0.0078.
In the case of `C/C=C(\C)C(=O)O[C@H]1C[C@@H](OC(C)=O)[C@@]2(C(=O)OC)CO[C@H]3[C@@H](O)[C@@](C)([C@]45O[C@@]4(C)[C@H]4C[C@@H]5O[C@@H]5OC=C[C@@]54O)[C@H]4[C@]1(CO[C@]4(O)C(=O)OC)[C@@H]32`, the cell viability [1] is reported as 0.998 ± 0.017, the cell viability [2] is reported as 0.999 ± 0.087 and the cell viability [3] is reported as 0.959 ± 0.051. For the same compound, the “TCF/Wnt firefly luciferase reporter signal” value [4] was 0.973 ± 0.052 and the “TCF/Wnt firefly luciferase reporter signal” value [5] was 0.962 ± 0.04.
